From PubChem BioAssay
A selection: hits, their analogues and other compounds. The true share with any hit is near 3.2%.
Vaccinia mCherry = qHTS for Stage-Specific Inhibitors of Vaccinia Orthopoxvirus: mCherry Reporter Primary qHTS | AID 720579, 2013 | 310,000 tested, 0.63% active | Vaccinia virus mCherry reporter infection, fluorescence | Potency, µM (titrated, usually from 36.5 µM), for inactives: at the top dose activity change, negative = inhibition, most hits filed as inhibitors; calls by dose curve; tested in A549 cells; note: nearly all actives have a fitted effect of over 35% in size
LASV entry inh = qHTS for Inhibitors of binding or entry into cells for Lassa Virus. Lassa virus pseudotype entry inhibition, cell reporter. Potency, µM (series often up to 37.9 µM), for inactives: top-dose activity change, negative = inhibition, actives largely listed as inhibitors. 300,000 tested, 1.2% active. AID 540256, 2011; calls by dose curve; tested in HEK293 cells; note: nearly all actives have a fitted effect of over 50% in size
FMDV antiviral = High Throughput Screening for Foot and Mouth Disease Virus Antivirals; FMDV antiviral cell-based qHTS; 410,000 tested, 1.2% active; Potency, µM (titrated, usually from 57.9 µM), without a hit: at the top dose activity change, negative = inhibition, most hits filed as inhibitors; calls by dose curve; tested in HEK293T cells; note: read-out not given here; nearly all actives have a fitted effect of over 45% in size
Marburg entry inh = qHTS for inhibitors of binding or entry into cells for Marburg Virus | Marburg virus pseudotyped entry inhibition, cell reporter | Potency, µM (titrated, usually from 37.8 µM), inactives show top-dose activity change, negative = inhibition, hits mostly inhibitors | 300,000 tested, 1.8% active | AID 540276, 2011; calls by dose curve; tested in HEK293 cells
Vaccinia Venus = qHTS for Stage-Specific Inhibitors of Vaccinia Orthopoxvirus: Venus Reporter Primary qHTS. Vaccinia virus Venus reporter expression, fluorescence. 330,000 tested, 0.46% active. Potency, µM (series often up to 36.5 µM), for inactives: at the highest dose activity change, negative = inhibition, most hits filed as inhibitors. AID 720580, 2013; calls by dose curve; tested in A549 cells; note: nearly all actives have a fitted effect of over 30% in size
* hit, by the source's call; i = inactive; ? = inconclusive; / = no result shown; [ ] = another dose, or the depositor's remark. % is set by controls: 0 for no effect and ±100 for the full control effect; potency is the fitted concentration of half-maximal effect.

SMILES	Vaccinia mCherry	LASV entry inh	FMDV antiviral	Marburg entry inh	Vaccinia Venus
O=C(Nc1nc2ccccc2n1CCN1CCOCC1)c1ccccc1	-4%	-15%	-20%	-8%	-14%
CCCS(=O)(=O)N1CCCC(C(=O)N2CCCCC2)C1 (stereo not given)	i	?	4%	-8%[46.1 µM]	0%
Cc1ccc(-c2cc(-c3ccccc3)no2)c(O)c1	-13%	5µM*	?	?	0%
CCC[C@H](C)n1[nH]c(=O)cc1N	/	/	/	30%	/
Cc1ccc(S(=O)(=O)CCSc2nccn2C)cc1	-13%	9%[46.1 µM]	22%	28%[46.1 µM]	-9%
COc1ccc([C@H]2SCC(=O)Nc3c2c(=O)[nH]n3C2CCCCC2)cc1	/	/	/	0%	/
C=CCOc1ccccc1CN1CCC(Oc2ccc(C(=O)N3CCCCC3)cc2)CC1	?	-17%	-7%	3.2µM*	-17%
